# Screens from PubChem BioAssay.
# Rev-erbA mod = modulates human Rev-erb alpha binding to DNA; Rev-erbα–FITC-DNA binding, fluorescence polarization, 90 min; activity, % at 10 µM; 370,000 compounds, 0.79% hits; AID 1259318;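 active means activity above about 14%, limit read from the data; passing the limit was not always enough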
# Target sequence (P20393 whole entry, looked up): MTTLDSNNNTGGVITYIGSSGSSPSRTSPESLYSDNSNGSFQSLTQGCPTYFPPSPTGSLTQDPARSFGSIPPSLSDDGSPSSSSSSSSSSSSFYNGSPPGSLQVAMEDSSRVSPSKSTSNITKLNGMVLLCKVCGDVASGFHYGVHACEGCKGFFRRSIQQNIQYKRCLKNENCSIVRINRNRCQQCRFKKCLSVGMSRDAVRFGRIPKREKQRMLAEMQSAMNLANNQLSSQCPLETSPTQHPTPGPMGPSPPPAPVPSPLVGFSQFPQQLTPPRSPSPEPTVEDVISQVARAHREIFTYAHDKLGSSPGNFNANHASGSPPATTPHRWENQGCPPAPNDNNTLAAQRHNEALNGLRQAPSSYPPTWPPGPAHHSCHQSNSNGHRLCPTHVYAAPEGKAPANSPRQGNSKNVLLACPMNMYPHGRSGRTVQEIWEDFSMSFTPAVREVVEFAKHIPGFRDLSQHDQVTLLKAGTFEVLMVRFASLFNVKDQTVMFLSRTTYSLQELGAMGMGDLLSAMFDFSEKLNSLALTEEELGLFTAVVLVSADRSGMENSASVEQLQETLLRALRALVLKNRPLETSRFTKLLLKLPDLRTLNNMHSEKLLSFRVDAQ
# PG9 binder = PG9 antibody binding by small molecule | 360,000 compounds, 0.43% hits | inhibition, % at 6.7 µM | TR-FRET gp120-PG9 antibody binding; in the data active means inhibition above about 8.5%
# V-ATPase pHluor = yeast V-ATPase proton transport regulation by pHLuorin | S. cerevisiae, pHLuorin cytosolic pH fluorescence | response, % at 10 µM | 350,000 compounds, 0.37% hits | AID 504577; in the data active means response mostly above about 7.3%, no sharp cut-off; inactive means mostly below about 5.4%; further: actives read high
# GC-A act = GC-A (human) enzyme activation; HEK293 GC-A cells, cGMP TR-FRET, EC30 ANP; 0% at EC30 ANP, 100% saturating ANP; 370,000 compounds, 0.14% hits; AID 1671463; P16066; activation, % at 10 µM; in the data active means activation above about 40%
# NPR2 activator = GC-B (human) receptor activation. P20594. HEK293-GC-B cells, CNP EC30, cGMP TR-FRET; 0% at EC30 CNP, 100% saturating CNP. activation, % at 10 µM. 370,000 compounds, 0.11% hits. AID 1920062;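 active means activation at 10 µM reaching about 35% in either raw or pattern-adjusted values, limit read from the data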
# PG9 bind confirm = PG9 antibody binding, confirmed. 1,500 compounds, 90% hits. TR-FRET PG9 antibody binding, biochemical. AID 651571. inhibition, % at 6.7 µM. shares compounds with PG9 binder; in the data active means inhibition above about 9%
# PGV04 Ab binding = PGV04 control antibody binding, counter-screen; shares compounds with PG9 binder; TR-FRET PGV04 antibody-gp120 binding, biochemical; inhibition, % at 6.7 µM; 1,500 compounds, 95% hits; AID 651604; in the data active means inhibition above about 9.5%
# PG9 binder DR = small molecules binding HIV-1 gp120 antibody PG9; shares compounds with PG9 binder; TR-FRET PG9 antibody-gp120 binding inhibition; IC50, µM; 95 tested, under 10 active; AID 651848; in the data active means IC50 below about 10 µM
# PGV04 DR counter = binds control antibody PGV04 in PG9 counter-screen | IC50, µM | shares compounds with PG9 binder | TR-FRET binding to control antibody PGV04 | 95 compounds, 20% hits
# PG126 DR counter = counter-screen for PG9 binders: binding to control antibody PG126; 95 compounds, 20% hits; IC50, µM; shares compounds with PG9 binder; TR-FRET binding to antibody PG126, counterscreen; AID 651939
# A number is an active result; - = inactive; . = no result shown. Most compounds without a hit are left out; they make up all but 1.6% or so of the library. Unless noted, no stated cut-off is given here; in the data, active means IC50 below about 9 µM; inactive means the rest.
SMILES,Rev-erbA mod,PG9 binder,V-ATPase pHluor,GC-A act,NPR2 activator,PG9 bind confirm,PGV04 Ab binding,others
COC(=O)[C@]12C[C@H](CC(=O)NCC34CC5CC(CC(C5)C3)C4)C(=O)N(CCc3ccc(OC)c(OC)c3)C1=C[C@H](C(C)(C)C)O[C@@H]2C,-,.,.,-,-,.,.,
COC(=O)C[C@H]1CC[C@@H]2[C@@H](COc3ccc(NC(=O)c4ccno4)cc3C(=O)N2C)O1,-,.,.,-,-,.,.,
CCN1C(=O)C2(C(C(=O)c3cc4ccccc4o3)=C(O)C(=O)N2CCCN2CCOCC2)c2ccccc21 (stereo unspecified),-,36,-,-,-,45,55,
C[C@@H]1COc2cc(Br)ccc2S(=O)(=O)N1Cc1cn(CCC2OCCCO2)nn1,-,.,.,-,-,.,.,
CCN(CC)CCCN1C(=O)C(=O)/C(=C(/O)c2ccc(Cl)cc2)C1c1ccccn1 (stereo unspecified),-,9.0,-,-,-,13,16,
CCOc1ccc2nc(NCCNC(=O)Nc3cccc(C)c3)c(C#N)cc2c1,-,9.8,-,-,-,15,32,
O=C(Nc1ccc(NC(=O)c2ccccc2Cl)c(Cl)c1)c1ccccn1,-,.,.,-,-,.,.,
COC(=O)c1cc(-c2ccc(Br)cc2)c2c(=O)[nH]c(=O)n(C)c2n1,-,20,-,-,-,29,16,PG9 binder DR=-;PGV04 DR counter=-;PG126 DR counter=-
O=C(O)Cn1c2c(c3ccccc31)CSc1ccc(Cl)cc1-2,-,17,-,-,-,10,14,
CCOc1ccc(NC(=O)COC(=O)c2ccc3c(c2)OCCO3)cc1,-,54,-,-,-,48,60,
O=C(CSc1nnc(-c2c[nH]c3ccccc23)o1)c1ccc(-c2ccccc2)cc1,-,18,-,-,-,22,43,
COc1ccc2nc(NC(=O)CSc3nc4cccnc4n3C)sc2c1,-,26,-,-,-,29,42,
C[C@H](CCC(=O)O)[C@H]1CCC2C3C(=O)CC4CC(=O)CC[C@]4(C)C3CC(=O)[C@@]21C (stereo partly specified),-,.,.,.,.,.,.,
CCOc1ccc(C2C(C(=O)c3ccc(C)o3)=C(O)C(=O)N2Cc2cccnc2)cc1 (stereo unspecified),-,23,-,-,-,35,41,
O=C(OCc1cn(Cc2ccc(C(F)(F)F)cc2)nn1)N1CCOCC1,-,.,.,-,-,.,.,
COc1ccc(Cn2c(-c3ccco3)nc3c(c(=O)c4ccccc4n3C)c2=O)cc1,-,-,-,-,-,.,.,
COC(=O)c1sc(NC(=O)CSc2nc3cccnc3n2C)nc1C,-,22,-,-,-,33,45,
Cc1c(NC(=O)c2ncn[nH]2)cccc1-c1nc2ccccc2s1,-,27,-,-,-,33,51,
CN(C)C1(CNC(=O)CC(NC(=O)c2ccccc2Cl)c2ccccc2)CCCCC1 (stereo unspecified),-,17,-,-,-,8.9,9.6,
CCCn1c(/N=C/c2cc(OC)ccc2O)nc2ccccc21,-,-,-,-,-,.,.,
Nc1c(C(=O)NCC(O)c2ccccc2)cnn1-c1ccccc1 (stereo unspecified),-,.,.,-,-,.,.,
O=S(=O)(c1ccc(Cl)cc1)N1CCN(c2ncccn2)CC1,-,16,-,-,-,26,32,
CC(=O)c1cc(-c2ccccc2)n(CC(=O)NCc2cccs2)c1C,-,12,-,-,-,14,22,
O=C(O)C1CCC(Cn2c(SCc3cc(=O)n4cc(Br)ccc4n3)nc3ccsc3c2=O)CC1 (stereo unspecified),-,22,-,-,-,30,50,
CC1(C)[C@H]2CC[C@]1(C)C(=O)C2,-,.,.,.,.,.,.,
SMILES,Rev-erbA mod,PG9 binder,V-ATPase pHluor,GC-A act,NPR2 activator,PG9 bind confirm,PGV04 Ab binding,others
CCSc1nc(N2CCCCC2)c2c(c1C#N)CCCC2,-,-,-,-,-,.,.,
Cc1cccc(NC(=O)N2CCC(NC(=O)C3CCCCC3)CC2)c1,-,-,-,-,-,.,.,
CC(C)=CCC[C@@]1(C(=O)O)[C@H]2CC=C(CO)[C@@H]1CC/C(C)=C/CC/C(C)=C/C2,-,.,.,-,-,.,.,
COC(=O)[C@]12C[C@H](CC(=O)N3CCN(C(=O)c4ccco4)CC3)C(=O)N(Cc3cccc4ccccc34)C1=C[C@H](C(C)C)O[C@@H]2C1CC1,-,.,.,-,-,.,.,
CCCc1cc(=O)oc2cc(C)cc(OCC(=O)Nc3ccccn3)c12,-,-,-,-,-,.,.,
CN(CCO)c1cccc2c1S(=O)(=O)N(Cc1cn(Cc3cccc(C(F)(F)F)c3)nn1)Cc1ccccc1O2,-,.,.,-,-,.,.,
Cc1[nH]c2ccccc2c1SCC(=O)O,-,-,-,-,-,.,.,
COCCCNC(=O)C1CCN(S(=O)(=O)c2ccc3[nH]c(=O)oc3c2)CC1,-,.,.,-,-,.,.,
COC(=O)[C@H]1C[C@@]2(N3CCCCC3)c3ccccc3N[C@H]2N1S(=O)(=O)c1ccc([N+](=O)[O-])cc1,-,.,.,-,-,.,.,
Cc1csc(NC(=O)COc2ccc3c(C)cc(=O)oc3c2)n1,-,15,-,-,-,21,30,
Cc1cccc(NC(=O)c2cnn3ccccc23)c1C,-,11,-,-,-,-,-,
Cc1c(N=C2C=C(Br)C(=O)C(Br)=C2)c(=O)n(-c2ccccc2)n1C,-,-,-,-,-,.,.,
Cc1ccc(C2/C(=C(\O)c3ccc4c(c3)OCCO4)C(=O)C(=O)N2CC2CCCO2)cc1 (stereo unspecified),-,9.7,-,-,-,20,22,
CC(=O)c1ccc(N2CCN(S(=O)(=O)c3cccc(S(=O)(=O)N4CCOCC4)c3)CC2)cc1,-,16,-,-,-,18,27,
NC(=O)C1CCN(c2nc(-c3ccc4c(c3)CCO4)cs2)CC1,-,.,.,-,-,.,.,
Nc1nc2c(-c3ccc(Br)cc3)nnn2c2ccccc12,-,11,-,-,-,13,30,
Cc1cc(C)c2c(=O)[nH]c(SCC(=O)c3ccc(C(C)C)cc3)nc2n1,-,32,-,-,-,59,76,
CNC(=O)c1c[nH]c2ccc(S(=O)(=O)Nc3ccccc3F)cc2c1=O,-,12,-,-,-,23,25,
COC(=O)c1cc(Br)c(=O)n(-c2nccs2)c1,-,28,-,-,-,37,50,
COc1ccccc1-c1c(C(F)(F)F)oc2cc(OCC(=O)Nc3ccccc3C(F)(F)F)ccc2c1=O,-,12,-,-,-,20,37,
